Assay results as given in PubChem BioAssay.
Several values for one entry are separate records, joined by “and”; a condition that tells them apart may be missing. Identical values can stand only once. Activity calls are given as the source filed them.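 The calls were made as follows, unless noted: active = inhibition at or above 50% relative to wild type and mutant plate controls; inactive = inhibition below 50%.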

Legend:
[1] = inhibitors of TNFa-induced NFkB p65 translocation, primary screen, imaging, HUVEC, MLSMR starter and 10KST1 sets (AID 438;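 active = inhibition above 20% together with a positive visual image hit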;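 also: compound added about 3h40 before a 20 min TNFalpha stimulation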;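 as to inhibition: signal is the nuclear over cytoplasmic p65 intensity ratio per well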); details: HUVEC TNFa-induced p65 nuclear translocation; cell count: measured here: nuclei count (cytotoxicity indicator), at 2.08 µM; inhibition: at 2 µM, stronger effect = higher value, 0% TNFa-plus-vehicle, 100% no-TNFa wells
[2] = inhibitors of mutant huntingtin aggregation, primary screen, imaging, exon1htt(103Q)mCFP cells, high-content imaging (AID 483;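 active = visual image review flags a hit and inhibition of aggregation exceeds 20%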;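 also: compound exposure lasted 3 days before fixation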;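 as to nuclei count: percent of the per-plate median nuclei count of sample wells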); details: exon1htt(103Q)mCFP cell line, aggregate imaging, at 2 µM; inhibition of aggregation: stronger effect = higher value; nuclei count: measured here: cell count, toxicity
[3] = inhibitors of E-selectin induction by TNFa, primary screen, imaging, HUVEC, immunofluorescence, MLSMR starter and 10KST1 sets (AID 487;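 active = visually confirmed hit in the image check and inhibition above 20%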;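 as to inhibition: signal is fraction of cell area covered by stained E-selectin grains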;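 as to nuclei count: 100% = median nuclei count of all wells on the same plate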); details: HUVEC TNFalpha-induced E-selectin immunofluorescence imaging, at 2 µM; inhibition: stronger effect = higher value; nuclei count: measured here: cell number, toxicity
[4] = DUSP6 inhibitors restoring Erk phosphorylation by chemical complementation, primary imaging in DUSP6-transfected HeLa (AID 609;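 active = compounds giving at least 50% inhibition in the cell-based MKP-3 phosphatase rescue imaging test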;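 as to inhibition: phospho-Erk level distribution per well compared with pooled transfected vehicle control wells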); details: HeLa MKP-3 transfected, phospho-Erk imaging KS statistic, at 10 µM, cells stimulated with TPA for 15 min
[5] = biological target: Dual specificity protein phosphatase 6 (Homo sapiens) (UniProt Q16828); experiment: as above; details: HeLa MKP-3 transfected, phospho-Erk imaging KS statistic; at 10 µM; stronger effect = higher value; cells stimulated with TPA for 15 min
[6] = biological target: Voltage-gated potassium channel subunit beta-2 (Rattus norvegicus) (UniProt P62483); experiment: KvBeta enzyme negative modulators, primary screen, biochemical, NADPH fluorescence (AID 622;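 active = fluorescence slope higher than the sample average by over 3 SD, cut at about -0.22 in these data, passing the limit was not always enough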;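 also: slope of raw intensity against log time taken from 70 to 1610 s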); details: recombinant KvBeta, 4-cyanobenzaldehyde reduction, at 10 µM, stronger effect = higher value
[7] = biological target: Voltage-gated potassium channel subunit beta-2 (Rattus norvegicus) (UniProt P62483); experiment: KvBeta positive modulators, primary screen, biochemical, NADPH fluorescence (AID 623;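 active = NADPH fluorescence slope more negative than the mean of all samples by about 3 SD, 99.7% confidence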;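 also: fluorescence intensity change per second fitted from 20 to 320 s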); details: Recombinant KvBeta, NADPH fluorescence decrease slope, 10 min; at 10 µM; stronger effect = lower value
[8] = biological target: Alpha-2C adrenergic receptor (Homo sapiens) (UniProt P18825); experiment: modulators of alpha2C/GIRK thallium flux, primary screen, cell-based, HEK293 alpha2C/GIRK1/2 (AID 624;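 active = fluorescence slope after compound addition differing from the mean of all screened samples at 99.7% confidence, in either direction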;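 also: slope of fluorescence ratio to pre-addition baseline per second over 15 to 24 s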); details: thallium flux BTC fluorescence, at 10 µM, actives lie on both sides
[9] = inhibitors of larval lipid processing in zebrafish, primary screen, whole organism, PED6 fluorescence, gall bladder and intestine (AID 686;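 active = a full or partial loss of lipid-probe fluorescence in the fish gall bladder, intestine or both, judged by eye; inactive = no fluorescence loss, or compound toxic to the fish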;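 also: larvae 5 to 7 days old with five fish per well; signal comes from phospholipase A2 cleavage of quenched PED6 carried via bile; overnight exposure to compound and PED6 before scoring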); details: Zebrafish larvae PED6 lipid processing, fluorescence scoring; screened at 20 µM (by protocol)
[10] = inhibitors of Chlamydomonas gravitaxis, primary screen, whole organism, Chlamydomonas reinhardtii, WT vs cilia-less mutant, absorbance, 96-well (AID 463189); details: OD600 absorbance, 2 days, at 10 µM, stronger effect = higher value;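 also: 0% = wild type cc124 cells in DMSO and 100% = ciliumless bld1 mutant cells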
[11] = inhibitors of Sendai virus-induced IRF3 signaling, primary screen, TLR/RLR signaling modifier project, cell-based, Sendai virus stimulus, luciferase, 10K MLSCN set (AID 602276;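 active = inhibition at or above 50% at 10 µM; inactive = inhibition below 50%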;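 also: firefly luciferase from ISG56 promoter only with Renilla not read in this screen; 0% = Sendai virus plus DMSO and 100% = medium plus DMSO without virus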); details: HEK293 RL24 IRF3 luciferase reporter, at 10 µM, stronger effect = higher value
[12] = inhibitors of poly I:C-induced TLR3 signaling, primary screen, cell-based, poly I:C stimulus, luciferase, 10K MLSCN set (AID 602277;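 active = inhibition of the reporter signal at or above 50%; inactive = inhibition below 50%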); details: HEK293-TLR3 RL24 IRF3 luciferase reporter, at 10 µM, stronger effect = higher value
[13] = measured here: cell density z-score
[14] = measured here: nuclear c-Myc green intensity z-score
[15] = measured here: nuclear pErk red intensity z-score, stronger effect = higher value

Chain of Alpha-2C adrenergic receptor (Homo sapiens) (P18825 whole entry, looked up): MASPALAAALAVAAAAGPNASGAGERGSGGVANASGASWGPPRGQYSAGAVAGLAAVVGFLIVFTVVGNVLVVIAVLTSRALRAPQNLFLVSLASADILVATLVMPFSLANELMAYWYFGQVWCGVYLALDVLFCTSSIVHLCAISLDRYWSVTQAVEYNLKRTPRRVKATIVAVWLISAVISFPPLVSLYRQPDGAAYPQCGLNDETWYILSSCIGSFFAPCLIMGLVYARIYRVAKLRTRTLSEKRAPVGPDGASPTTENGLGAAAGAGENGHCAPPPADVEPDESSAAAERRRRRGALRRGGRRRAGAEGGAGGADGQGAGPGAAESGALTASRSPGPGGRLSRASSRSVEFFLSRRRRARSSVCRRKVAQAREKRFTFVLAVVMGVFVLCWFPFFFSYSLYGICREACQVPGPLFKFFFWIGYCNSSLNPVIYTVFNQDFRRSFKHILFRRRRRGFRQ
Chain of Voltage-gated potassium channel subunit beta-2 (Rattus norvegicus) (P62483 whole entry, looked up): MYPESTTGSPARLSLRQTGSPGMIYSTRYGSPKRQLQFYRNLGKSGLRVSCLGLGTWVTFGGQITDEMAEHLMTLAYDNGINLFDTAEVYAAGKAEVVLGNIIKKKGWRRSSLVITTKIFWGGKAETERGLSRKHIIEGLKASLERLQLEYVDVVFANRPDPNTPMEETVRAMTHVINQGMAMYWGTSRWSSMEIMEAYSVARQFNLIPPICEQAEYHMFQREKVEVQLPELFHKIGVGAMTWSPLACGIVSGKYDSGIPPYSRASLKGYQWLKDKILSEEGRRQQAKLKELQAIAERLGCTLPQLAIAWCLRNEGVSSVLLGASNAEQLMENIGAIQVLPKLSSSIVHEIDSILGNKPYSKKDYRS
Chain of Dual specificity protein phosphatase 6 (Homo sapiens) (Q16828 whole entry, looked up): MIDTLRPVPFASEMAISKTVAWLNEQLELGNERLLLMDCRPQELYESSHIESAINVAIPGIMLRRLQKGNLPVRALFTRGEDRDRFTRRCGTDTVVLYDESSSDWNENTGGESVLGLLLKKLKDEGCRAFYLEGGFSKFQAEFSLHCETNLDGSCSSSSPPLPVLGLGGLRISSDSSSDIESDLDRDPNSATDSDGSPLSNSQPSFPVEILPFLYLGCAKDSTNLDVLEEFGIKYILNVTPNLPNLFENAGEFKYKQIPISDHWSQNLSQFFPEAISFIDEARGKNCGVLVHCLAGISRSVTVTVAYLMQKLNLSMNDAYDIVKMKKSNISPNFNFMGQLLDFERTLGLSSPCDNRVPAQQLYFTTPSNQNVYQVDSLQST

SMILES | cell count [1] | inhibition [1] | inhibition of aggregation [2] | nuclei count [2] | inhibition [3] | nuclei count [3] | z-score [4, 13] | z-score [4, 14] | z-score [4, 15] | inhibition [5] | fluorescence slope [6] | NADPH fluorescence slope [7] | slope [8] | outcome [9] | inhibition [10] | inhibition [11] | inhibition [12]
N[C@@H](C(=O)N[C@@H]1C(=O)N2C(C(=O)O)=C(Cl)CS[C@H]12)c1ccccc1 | 693 | -2% (inactive) | -5.3% (inactive) | 113% | -84.8% (inactive) | 122% | -0.332 | -0.293 | -0.889 | 7.39% (inactive) | -0.441 (inactive) | -5.1e-05 (inactive) | 0.00559 (inactive) | inactive | 21.4% (inactive) | 12.2% (inactive) | 28.5% (inactive)
CCN(CC)CCCC1(CN)OCCc2ccccc21 (stereo not given) | 475 | -12.9% (inactive) | -31.3% (inactive) | 86.5% | -55.8% (inactive) | 104% | 1.04 | 0.0892 | -0.524 | 17% (inactive) | -0.378 (inactive) | -6.2e-06 (inactive) | 0.00288 (inactive) | inactive | 24.5% (inactive) | 5.61% (inactive) | 50.5% (active)
CN1CCN(CC(=O)N2c3ccccc3C(=O)Nc3cccnc32)CC1 | 529 | 5.4% (inactive) | -20% (inactive) | 110% | -81.3% (inactive) | 123% | 2.59 | -0.126 | -1.97 | 25.7% (inactive) | -0.476 (inactive) | -3.8e-05 (inactive) | 0.00501 (inactive) | inactive | 1.89% (inactive) and 39.4% (inactive) | 18.8% (inactive) | 34.2% (inactive)
Cc1[nH]c2ccc(F)cc2c(=O)c1SC(F)(F)C(F)C(F)(F)F (stereo not given) | 491 | -1.1% (inactive) | 4% (inactive) | 77.7% | -48.3% (inactive) | 123% | -0.588 | 0.342 | -0.414 | 2.46% (inactive) | -0.42 (inactive) | -3.8e-05 (inactive) | 0.0059 (inactive) | inactive | -4.7% (inactive) | 14.5% (inactive) | 20.3% (inactive)
COC(=O)c1cc(Br)c(=O)n(Cc2cccnc2)c1 | 578 | 3% (inactive) | -10.7% (inactive) | 108% | -15.9% (inactive) | 109% | -0.222 | 1.1 | -1.83 | -3.5% (inactive) | -0.545 (inactive) | -2.2e-05 (inactive) | 0.00588 (inactive) | inactive | -26.1% (inactive) | 9.75% (inactive) | 17.7% (inactive)
Cc1cccc(N(C)C(=S)Oc2ccc3ccccc3c2)c1 | 604 | -0.1% (inactive) | 1.5% (inactive) | 115% | -124% (inactive) | 117% | -0.0512 | 0.405 | -0.61 | 5.42% (inactive) | -0.463 (inactive) | -2.6e-05 (inactive) | 0.00625 (inactive) | active; weak signal in gallbladder and intestine | 97.3% (active) | -6.47% (inactive) | -10.7% (inactive)
CCOC(=O)CSC1=C(C#N)C(c2ccc3c(c2)OCO3)CC(=O)N1 (stereo not given) | 562 | -1.1% (inactive) | -16.1% (inactive) | 82.2% | -43.4% (inactive) | 80.7% | -0.992 | 0.745 | 0.964 | 3.66% (inactive) | -0.471 (inactive) | -0.000313 (inactive) | 0.00534 (inactive) | inactive | 14.3% (inactive) | 36.8% (inactive) | 34.7% (inactive)
COc1cccc(-c2nnc3sc(-c4ccc(C)cc4)nn23)c1 | 634 | 3.3% (inactive) | 11.6% (inactive) | 77.9% | -24.2% (inactive) | 121% | -0.746 | -0.965 | 1.01 | -4.27% (inactive) | -0.414 (inactive) | -0.000137 (inactive) | 0.00537 (inactive) | inactive | 5.03% (inactive) | 2.84% (inactive) | 34.9% (inactive)
COc1cccc(Cn2c(Oc3ccccc3)nc3c2c(=O)n(C)c(=O)n3C)c1 | 373 | -4.8% (inactive) | 17.7% (inactive) | 87.9% | -67.3% (inactive) | 150% | -0.332 | -0.584 | 0.142 | 1.04% (inactive) | -0.369 (inactive) | -2.2e-05 (inactive) | 0.00481 (inactive) | inactive | 8.33% (inactive) | 19.3% (inactive) | 10.3% (inactive)
O=C1NC(c2cccs2)Nc2ccccc21 (stereo not given) | 600 | -16.1% (inactive) | 14.1% (inactive) | 130% | -3.3% (inactive) | 140% | -1.25 | -1.7 | 1.79 | 1.12% (inactive) | -0.292 (inactive) | -3.3e-05 (inactive) | 0.00756 (inactive) | inactive | 15.5% (inactive) | -3% (inactive) | 0.34% (inactive)
OC[C@H]1O[C@@H](n2cnc3c(NC4CCCC4)ncnc32)[C@H](O)[C@@H]1O | 528 | -13.1% (inactive) | -15.5% (inactive) | 110% | -19.6% (inactive) | 126% | 1.27 | -0.327 | -0.893 | 11.3% (inactive) | -0.459 (inactive) | 2.3e-05 (inactive) | 0.00611 (inactive) | inactive | 30.3% (inactive) | -1.14% (inactive) | 12.9% (inactive)
COC(=O)CN(c1nc(C)c(Cl)c(OC)n1)S(=O)(=O)c1ccc(C)cc1 | 706 | -4.1% (inactive) | 2.4% (inactive) | 98.1% | -48.3% (inactive) | 148% | -0.882 | 0.458 | 1.21 | -11% (inactive) | -0.373 (inactive) | -4.1e-05 (inactive) | 0.00465 (inactive) | inactive | 5.7% (inactive) | 13.8% (inactive) | 18.7% (inactive)
CCOC(=O)C1=C[C@]2(CC)CCCN3CCc4c(n1c1ccccc41)[C@@H]32 | 689 | -1.6% (inactive) | 15.2% (inactive) | 106% | -59.3% (inactive) | 130% | -0.259 | 0.193 | -0.265 | 3.45% (inactive) | -0.443 (inactive) | -4.6e-05 (inactive) | 0.013 (active) | inactive | 5.61% (inactive) and -6.65% (inactive) | 5.01% (inactive) | 18.6% (inactive)
Cc1ccc(/C(O)=C2/C(=O)C(=O)N(Cc3ccco3)C2c2cccs2)cc1 (stereo not given) | 592 | -1.5% (inactive) | -9.7% (inactive) | 111% | -40.6% (inactive) | 136% | -0.164 | 0.546 | 1.58 | -18.6% (inactive) | -0.497 (inactive) | -6.4e-05 (inactive) | 0.00587 (inactive) | inactive | -4.07% (inactive) | -8% (inactive) | 3.2% (inactive)
Nc1ccc(S(=O)(=O)NC(=O)c2ccccc2)cc1 | 544 | 2.5% (inactive) | 17.5% (inactive) | 94.6% | -116% (inactive) | 110% | -1.45 | 0.254 | 0.397 | 14.6% (inactive) | -0.517 (inactive) | -5.5e-05 (inactive) | 0.00537 (inactive) | inactive | 5.05% (inactive) | 21.8% (inactive) | 34.4% (inactive)
Nc1nnc(-c2cccc(Cl)c2Cl)c(N)n1 | 697 | -8.4% (inactive) | 2.2% (inactive) | 112% | -39.9% (inactive) | 139% | -0.0756 | -0.0257 | 1.16 | 1.48% (inactive) | -0.527 (inactive) | -7.1e-06 (inactive) | 0.00578 (inactive) | inactive | -6.28% (inactive) and 7.36% (inactive) | -2.35% (inactive) | 13.8% (inactive)
Cc1c(/C(O)=C2/C(=O)C(=O)N(CCN3CCOCC3)C2c2cccnc2)cnn1-c1ccccc1 (stereo not given) | 509 | 4.8% (inactive) | 1.3% (inactive) | 102% | -26.8% (inactive) | 107% | 0.15 | -0.278 | -0.0426 | 1.6e-07% (inactive) | -0.602 (inactive) | -1.5e-05 (inactive) | 0.00432 (inactive) | inactive | 23.9% (inactive) | -12% (inactive) | -9.27% (inactive)
CCOC(=O)c1c(C)n(C)c2ccc(OC)c(NC(=O)CCN3CCSCC3)c12 | 476 | 3% (inactive) | 5.7% (inactive) | 112% | -134% (inactive) | 114% | -2.21 | 0.452 | 0.641 | -9.66% (inactive) | -0.464 (inactive) | -6.9e-05 (inactive) | 0.00572 (inactive) | inactive | 4.14% (inactive) | 24.4% (inactive) | 28.3% (inactive)
CN=c1sc2ccccc2n1CC(O)COCc1ccco1 (stereo not given) | 575 | 0.4% (inactive) | 6.5% (inactive) | 98.5% | -71.1% (inactive) | 138% | 0.277 | 0.426 | 0.235 | 1.04% (inactive) | -0.302 (inactive) | -1.1e-05 (inactive) | 0.00567 (inactive) | inactive | 7.79% (inactive) | 12.5% (inactive) | 29.1% (inactive)
CCCCCC#CCC#CCC#CCC#CCCCC(=O)O | 542 | -10.5% (inactive) | -23.3% (inactive) | 92.5% | -39.3% (inactive) | 127% | -0.772 | 0.757 | 0.0999 | -0.493% (inactive) | -0.461 (inactive) | -0.000212 (active) | 0.00468 (inactive) | inactive | 2.88% (inactive) | 11% (inactive) | 33.2% (inactive)
